Screens as filed in PubChem.
HPGD block = inhibitors of human 15-hydroxyprostaglandin dehydrogenase (HPGD). purified HPGD, NADH fluorescence kinetic, PGE2 substrate. Potency, µM, inactives show at the highest dose activity change, negative = inhibition, hits mostly inhibitors. hit rate 4.3% among 150,000. AID 894; active = well fitted inhibition curve with a large enough effect, not every such curve was filed as active; inconclusive = small, poorly fitted or top-dose-only effect, or another doubt; inactive = no such curve, though single readings can be large or run the other way; also: potency is read from the fitted curve at half-maximal effect; % is scaled to controls: 0 for no effect and ±100 for the full control effect
Target sequence (P15428 whole entry, looked up): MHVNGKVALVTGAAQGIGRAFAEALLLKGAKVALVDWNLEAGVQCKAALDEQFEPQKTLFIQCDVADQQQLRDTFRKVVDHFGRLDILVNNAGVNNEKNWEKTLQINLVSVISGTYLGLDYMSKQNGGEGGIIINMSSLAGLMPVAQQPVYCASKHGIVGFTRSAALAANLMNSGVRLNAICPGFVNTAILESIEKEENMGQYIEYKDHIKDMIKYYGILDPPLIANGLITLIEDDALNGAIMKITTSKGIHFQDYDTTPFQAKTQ
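NADH formation kinetics: reaction with 30 uM PGE2 and 1 mM NAD+ (final), 20 nM enzyme, Tris-HCl pH 8 with Tween 20, after 15 min compound preincubation at room temperature. Fluorescence change, last versus first of five reads.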
ALDH1A1 inh = ALDH1A1 (human) enzyme inhibition | AID 1030 | Potency, µM (series often up to 75.3 µM), without a hit: at the top dose activity, negative = inhibition, most hits filed as inhibitors | hit rate 7.3% among 220,000 | Purified ALDH1A1, NADH fluorescence, propionaldehyde substrate | P00352; active = well fitted inhibition curve with a large enough effect, not every such curve was filed as active; inconclusive = small, poorly fitted or top-dose-only effect, or another doubt; inactive = no such curve, though single readings can be large or run the other way;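 also: potency is read from the fitted curve at half-maximal effect; plate controls were no enzyme wells and a reference inhibitor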
IMPase cell inh = membrane-permeable compound that blocks inositol monophosphatase. AID 901. inhibition (IP1 accumulation), % at 46.1 µM. CHO-M1 cells, IP1 accumulation, HTRF TR-FRET ratio. P97697. 120,000 tested, under 10 active; active = well fitted curve in the direction sought with a large enough effect in the signal ratio, not every such curve was filed as active; inconclusive = small, poorly fitted or top-dose-only effect, or a change in a side signal; inactive = no such curve, though single readings can be large or run the other way; the % refers to the signal ratio;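 also: cells stimulated with carbachol in lithium chloride buffer; plate controls were DMSO basal wells for no effect and reference inhibitor wells for full effect; higher means more IMPase inhibition seen as more IP1 and lower FRET ratio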
Target sequence (P97697 whole entry, looked up): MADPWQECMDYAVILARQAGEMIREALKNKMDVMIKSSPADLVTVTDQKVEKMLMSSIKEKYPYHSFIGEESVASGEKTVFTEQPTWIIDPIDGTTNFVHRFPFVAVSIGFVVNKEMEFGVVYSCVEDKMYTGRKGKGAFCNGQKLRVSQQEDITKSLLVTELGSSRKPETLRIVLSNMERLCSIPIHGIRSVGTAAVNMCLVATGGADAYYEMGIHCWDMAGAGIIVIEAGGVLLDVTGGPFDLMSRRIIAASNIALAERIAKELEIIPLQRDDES
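Carbachol-driven Gq signalling in CHO-M1 cells (2000/well) generates IP1. Compounds that block IMPase raise IP1 and so reduce the FRET signal from Eu-anti-IP1 and d2-IP1 after a 10 min room-temperature lysis.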
HttQ103 aggreg = mutant huntingtin aggregation inhibition; Potency, µM (doses to about 46.1 µM), inactives show at the top dose activity change, negative = inhibition, usual class: inhibitors; hit rate 1.1% among 220,000; AID 1688; PC12 HttQ103-GFP aggregates, Acumen cytometry, 40 h; also: potency is read from the fitted curve at half-maximal effect; % is scaled to controls: 0 for no effect and ±100 for the full control effect; nearly all actives have a fitted effect of over 60% in size
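Steps: seed 1500 PC12 HTTQ103-GFP cells/well; add tebufenozide, 100 nM final; add compound titration; add ATPLite reagent; quantify GFP aggregates by laser scanning cytometry.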
IMPase Li inh = cell-permeable IMPase inhibitors with lithium potentiation | CHO-M1 cells, IP1 TR-FRET (IP-One), carbachol + lithium | Potency, µM (titrated, usually from 59.4 µM), inactives show top-dose activity, negative = IMPase inhibition, usual class: inhibitors | hit rate 0.35% among 210,000 | AID 1457;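 also: IP1 builds up when IMPase is blocked and the TR-FRET signal falls; potency is read from the fitted curve at half-maximal effect; plate controls were basal vehicle for no effect and high inhibitor control for full effect; nearly all actives have a fitted effect of over 50% in size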
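CHO cells stably expressing M1 receptor (2000/well, cultured 16–30 h) treated 30 min at 37C with compound plus low lithium. Cytosolic IP1 by TR-FRET (665/620 ratio and 620 channel) after 10 min lysis; AC50 by Hill fit.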
HTT ATP protect = Huntington cell model cytoprotection by ATP luminescence | PC12 HTT-Q103 induced, cytoprotection, ATP luminescence, 40 h | Potency, µM (titrated, usually from 56.4 µM), without a hit: cytoprotection (ATP increase), actives largely listed as activators | hit rate 0.14% among 230,000 | AID 1471; also: potency is read from the fitted curve at half-maximal effect; % of control where 0% means no effect; nearly all actives have a fitted effect of over 45% in size
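Compounds added alongside 100 nM tebufenozide, which induces toxic Q103 huntingtin exon 1-GFP in stable PC12 cells; surviving cells quantified by luminescent ATP measurement. Medium: phenol red-free DMEM, 5% equine and 5% calf serum.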
* = called active by the depositor; ? = inconclusive; · = no result shown; [ ] = another dose, or the depositor's remark. Shown are actives, neighbours in structure and some others; about 9.4% of the full set was active somewhere. Unless noted, calls follow the shape of the dose curve; as a rule, active = well fitted curve in the direction sought with a large enough effect; inconclusive = small, poorly fitted or top-dose-only effect, or another doubt; inactive = no such curve, though single readings can be large; an effect the other way counts as inactive or inconclusive.

SMILES	HPGD block	ALDH1A1 inh	IMPase cell inh	HttQ103 aggreg	IMPase Li inh	HTT ATP protect
Cc1ccc(-n2c(SCC(=O)NCc3ccco3)nnc2-c2cccnc2)cc1	-17%	?	4	-7%	-2%	19%[10 µM]
Cc1cc(C)nc(SCC(=O)Nc2ccc(S(=O)(=O)Nc3onc(C)c3C)cc2)n1	-5%	26%	3	21%	1%[38.3 µM]	13%
Cc1ccc(N2C(=O)CC(N(CCc3ccccc3)C(=S)Nc3ccc(N(C)C)cc3)C2=O)cc1 (centres undefined)	-15%	28µM*	3	-26%	-7%[38.3 µM]	-45%
Cc1nc2ccccc2n1-c1nc(-c2ccco2)cc(C(F)(F)F)n1	-17%	4%	-2	3.2µM*	18%[38.3 µM]	-87%
Cc1c(C(=O)O)c(O)cc2c1C(=O)c1c(O)c([C@H]3O[C@H](CO)[C@@H](O)[C@H](O)[C@H]3O)c(O)c(O)c1C2=O	18µM*	11µM*	?	-4%	57%	-34%[1.9 µM]
CCC(C)Nc1nc(-c2ccc3c(c2)NC(=O)CO3)cs1 (centres undefined)	-7%	3.5µM*	4	6%	-5%[38.3 µM]	0%
Cn1c(SCc2cnc(-c3ccccc3)s2)nnc1C1COc2ccccc2O1 (centres undefined)	25µM*	13µM*	10	-3%	3%[38.3 µM]	-5%[10 µM]
CCc1c(C)sc(NC(=O)c2ccco2)c1C(=O)N1CCCCC1	-4%	25µM*	-1	15%	6%[38.3 µM]	1%
Cc1nn(-c2ccccc2)c(Cl)c1/C=N/Nc1nncc(=O)[nH]1	·	·	·	4%[9.22 µM]	·	0%[10 µM]
Cc1cc(C)c2[nH]c(=O)c(CN(Cc3ccc4c(c3)OCO4)Cc3nnnn3C3CCCC3)cc2c1	-26%	?	6	?	40%[38.3 µM]	-24%[10 µM]
COc1ccccc1CNC(=O)CSC1=NCCS1	·	?	·	-3%	8%	0%
Cc1ccc(N=Cc2ccc(N(C)C)cc2)cc1	-15%	0.56µM*	7	-4%	-23%[38.3 µM]	7%
CCOc1cc(C)c(C(C)C)cc1S(=O)(=O)n1cnc(C)c1	·	?	·	-5%	10%	-21%
Cc1c2oc3c(C)ccc(C(=O)N[C@@H]4C(=O)N[C@H](C(C)C)C(=O)N5CCC[C@H]5C(=O)N(C)CC(=O)N(C)[C@@H](C(C)C)C(=O)O[C@@H]4C)c3nc-2c(C(=O)N[C@@H]2C(=O)N[C@H](C(C)C)C(=O)N3CCC[C@H]3C(=O)N(C)CC(=O)N(C)[C@@H](C(C)C)C(=O)O[C@@H]2C)c(N)c1=O	-24%	?	·	0.032µM*	4%	-46%
Cc1nc2ccccc2c(=O)n1/N=C/c1ccc2ccccc2c1O	·	·	·	1%[9.22 µM]	·	18%[10 µM]
COc1ccc(CCNC(=O)CSc2ccsc2[N+](=O)[O-])cc1OC	·	-12%	·	-22%	11%	16%
N#CC1=C2N=C(N)c3c(sc4c3CCCCC4)N2C2=C(C(=O)CCC2)C1c1ccccc1 (centres undefined)	-10%	5µM*	0	-18%	-25%[38.3 µM]	-45%
CN(C)S(=O)(=O)c1ccc(NC(=O)c2ccc(Br)o2)cc1	-9%	1%	-3	-3%	16%[38.3 µM]	-6%[10 µM]
O=c1n(-c2ccccc2)c(=O)n2n1CC[C@H]1/C(=N\OC[C@@H](O)COCc3ccco3)[C@H]3O[C@@H]3[C@@H](O)[C@@H]12	·	-1%[13.5 µM]	·	·	·	-1%[10 µM]
CC1(C)CC2CN(C(=O)Cc3ccccc3)C(C)(C2)C1 (centres undefined)	·	18µM*	·	6%	6%	-13%
COc1cc(/C=N/NC(=O)c2cc(-c3ccco3)nc3ccccc23)cc(OC)c1O	·	22µM*	·	-8%[9.22 µM]	·	-1%[10 µM]
CCCC(CCC)=NNC(=O)CN(Cc1ccccc1)S(=O)(=O)c1ccccc1	-14%	8.9µM*	·	6%	12%	-12%[10 µM]
CCCN1C(=O)S/C(=C\c2ccc(N3CCOCC3)o2)C1=O	·	0.22µM*	·	?	47%	-159%
COc1ccc(C)cc1S(=O)(=O)N(CC(=O)NCc1ccc(Cl)cc1)Cc1ccccc1	-6%	1%	5	28µM*	28%[38.3 µM]	-25%[10 µM]
S=c1[nH]nc(CNc2cccc(Cl)c2)o1	·	32µM*	·	·	-4%	·
SMILES	HPGD block	ALDH1A1 inh	IMPase cell inh	HttQ103 aggreg	IMPase Li inh	HTT ATP protect
COc1cccc(CN2CCN(C(=O)c3cccs3)CC2)c1OC	-26%	18µM*	12	-25%	6%[38.3 µM]	4%
CCOC(=O)[C@H](CCc1ccccc1)N[C@@H](C)C(=O)N1[C@H](C(=O)O)C[C@H]2CCCC[C@@H]21	-4%	-1%	·	4%	8%	?
O=C(NC1CCCC1)C(c1ccncc1)N(Cc1ccccc1)C(=O)c1ccc(-c2ccccc2)[nH]1 (centres undefined)	-20%	22µM*	·	?	8%	-13%[10 µM]
CCc1ccccc1NC(=O)c1cc2nc(-c3ccc(OC)c(OC)c3)cc(C(F)(F)F)n2n1	·	·	-2	·	·	·
COC(=O)c1c(NC(=O)CSc2ncnc3c2cnn3-c2ccccc2Cl)sc2c1CCCC2	-16%	?	-1	-13%	12%	20%[1.9 µM]
CC1(C)CC(=O)C2=C(C1)Nc1ccccc1NC2c1cccnc1 (centres undefined)	-14%	10%	5	-1%	-3%[38.3 µM]	-11%
NS(=O)(=O)c1ccc(CCNCC(=O)NC2CC2)cc1	·	-5%	·	21%[9.22 µM]	·	7%[10 µM]
C[C@@H](NCCCc1cccc(C(F)(F)F)c1)c1cccc2ccccc12	·	·	·	?	·	-99%
CCCOc1ccc(-c2nn(-c3ccccc3)cc2C2NC(=O)NC(C)=C2C(=O)OC(C)C)cc1 (centres undefined)	·	·	7	·	·	·
O=S(=O)(c1ccccc1)c1nc(-c2ccco2)oc1NCCCN1CCOCC1	-24%	8.9µM*	3	-1%	7%	12%[10 µM]
CN1C(=O)CSc2ccc(NC(=O)N3CCN(c4ccccn4)CC3)cc21	-17%	?	11	?	-1%	-7%[10 µM]
